From PubChem BioAssay (Tox21) come the findings set out here.

Where “and” joins values, the source holds several entries; their conditions need not be identical. Identical values can stand only once. Inconclusive results are not listed. Entries that show only a call come without a potency. Where a structure was tested more than once in an assay, its records may differ in their call. Calls of active or inactive are those of the source. Calls follow the shape of the dose curve; as a rule, active = well fitted activation curve with a large enough effect in the repeat runs; inconclusive = weak or mixed curves; inactive = flat fitted curve, though single readings scatter.
Potency is read from the fitted curve at half-maximal effect.

The experiment is described as follows: A CellTox Green Cytotoxicity Assay to monitor cytotoxicity in HepG2 cells - 40 hour (AID 1224879). Also: nearly all actives have a fitted effect of over 40% in size. Conditions: CellTox Green fluorescence; series mostly up to 76.8 µM; cytotoxicity increase: at the top concentration. The text has this:
National Center for Advancing Translational Sciences [NCATS]
NIH Chemical Genomics Center [NCGC]
U.S. Environmental Protection Agency [EPA]
National Institutes of Environmental Health Sciences [NIEHS]
National Toxicology Program [NTP]
Cell-based models are critical for drug discovery. Determining the natural cytotoxic effects resulting from test compounds is an essential research activity. A CellTox Green Cytotoxicity Assay to monitor cytotoxicity in real time of continues cell culture during 40 hours of the compound treatment was used to screen Tox21 10K library compounds in HepG2 cells. CellTox Green Cytotoxicity Assay is a nonlytic, homogeneous, biofluorescent method to measure cytotoxicity in cell culture after experimental manipulation. The assay system uses a proprietary asymmetric cyanine dye that is excluded from viable cells but preferentially stains the dead cell's DNA. […] Viable cells produce no appreciable increases in fluorescence. Therefore, the fluorescence signal produced by the binding interaction with dead cell DNA is proportional to cytotoxicity.
The mixture of HepG2 cell suspension and reagents were dispensed at 600cells/6 ul/well in 1536-well tissue culture treated black solid bottom plates using a Multidrop dispenser. After the assay plates were incubated at a 37 C/5% CO2 incubator for 5 hours, 23 nL of compounds dissolved in DMSO, positive and negative controls was transferred to the assay plate by a pintool work station. The plates were incubated at 37 C for 40 hours. The fluorescence intensity were measured at 0h, 8h, 16h, 24h, 32h and 40h time points using ViewLux plate reader during compound treatment.
Regarding `Cc1cc(C)c(C)cc1C`, the Potency result was “inactive”.

On to `COc1ccc(Nc2ccccc2)c(C)c1`, for which the Potency result was “inactive”.

`CC1CCC(C(C)C)C(O)C1` (stereo not given): the Potency entry is “inactive”.

Turning to `c1ccc2scnc2c1`, the Potency entry is “inactive”.

As to `O=C(O)CCCC[C@@H]1SC[C@@H]2NC(=O)N[C@@H]21`, the Potency result is “inactive”.

In the case of `O=C(O)c1ccc2c(c1)C(=O)OC2=O`, the Potency entry was “inactive”.

For `CCCCC(CC)CO` (stereo not given), the Potency result is “inactive”.

With `OCCOCCN1CCN(C2=Nc3ccccc3Sc3ccccc32)CC1`, the “cytotoxicity increase” value was 4.73% [at 35.3 µM] (inactive).

Turning to `CCCCCCCC(=O)OC`, the “cytotoxicity increase” value was -6.53% (inactive).

Consider `CCC(O)OCCCOC` (stereo not given), for which the Potency result was “inactive”.

For `CC(=O)Nc1cccc(O)c1`, the Potency entry is “inactive”.

`C=C(C)C(=O)O[C@H]1C[C@@H]2CC[C@@]1(C)C2(C)C`: the Potency was 7.71 µM (active) and inactive.

Consider `O=S1(=O)CC=CC1`, for which the Potency entry was “inactive”.

As to `O=C(O)c1ccccc1C(c1ccc(O)cc1)c1ccc(O)cc1`, the Potency entry is “inactive”.

On to `Cc1cccc(O)c1`, for which the “cytotoxicity increase” value was 19.5% (inactive).

Take `OCc1cccnc1`: the Potency result was “inactive”.

Regarding `CC(=O)OCC(=O)[C@@]12N=C(C)O[C@@H]1C[C@H]1[C@@H]3CCC4=CC(=O)C=C[C@]4(C)[C@H]3[C@@H](O)C[C@@]12C`, the Potency entry is “inactive”.

With `C/C=C1/CC2C=CC1C2` (stereo not given), the Potency result is “inactive”.

`C[C@H]1C[C@H]2[C@@H]3CCC4=CC(=O)C=C[C@]4(C)[C@@]3(F)[C@@H](O)C[C@]2(C)[C@@]1(O)C(=O)CO`: the Potency result was “inactive”.

Regarding `CSCCC=O`, the “cytotoxicity increase” value was -4.95% (inactive).

For the compound `Nc1ccccc1[N+](=O)[O-]`, the Potency result was “inactive”.

For the compound `CC(C)CC(=O)CC(C)C`, the Potency entry was “inactive”.

For `CCCCCCCCCCCCCCO`, the Potency entry is “inactive”.

With `C=C(C)C(=O)OCCOCCOCCOC(=O)C(=C)C`, the Potency result was “inactive”.

Turning to `COc1ccc2cc([C@H](C)C(=O)O)ccc2c1`, the Potency entry is “inactive”.

For `CN(C)CCC(c1ccc(Cl)cc1)c1ccccn1` (stereo not given), the “cytotoxicity increase” value is 25.3% (inactive).

Regarding `O=c1[nH]c(=O)n([C@H]2CCCO2)cc1F`, the Potency entry is “inactive”.

In the case of `C=CCOC(=O)c1ccccc1C(=O)OCC=C`, the “cytotoxicity increase” value was 13.9% (inactive).

With `CCCCCCCCCCCCS`, the Potency entry is “inactive”.

Consider `Cc1cccnc1`, for which the Potency entry is “inactive”.

With `C=CCNC(N)=S`, the Potency entry is “inactive”.

Take `CN(C)CCC(c1ccccc1)c1ccccn1` (stereo not given): the Potency result was “inactive”.

Consider `COc1ccc(NC(C)=O)cc1N`, for which the Potency result is “inactive and 43.6 µM (active)”.

On to `CC(=O)Nc1ccccc1`, for which the Potency result is “inactive”.

Take `CCC(O)OC(O)CC` (stereo not given): the Potency entry was “inactive”.

Consider `O=C(O)CCCCCCCCCCC(=O)O`, for which the Potency result is “inactive”.

With `CCOC(=O)NNc1nncc2ccccc12`, the Potency result is “inactive”.

As to `CCCCCC(N)=O`, the Potency result was “inactive”.

In the case of `Cc1ccc(S(N)(=O)=O)cc1`, the Potency entry is “inactive”.

Turning to `CC1=CCC2CC1C2(C)C` (stereo not given), the Potency result was “inactive”.
